BoNT-A LC inh2: inhibitors of Botulinum neurotoxin A light chain protease. multiplex microsphere protease substrate cleavage, flow cytometry. inhibition, % at 10 µM. 360,000 compounds, 0.17% hits
BoNT F protease: blocks Botulinum neurotoxin F light chain protease; Multiplex microsphere protease cleavage assay, flow cytometry; inhibition, % at 10 µM; 360,000 compounds, 0.22% hits; in the data active means inhibition above about 35%, passing the limit was not always enough; inconclusive means no clear call, values can overlap the other calls
TcdB GH inh: blocks C. difficile toxin B glycohydrolase activity; P18177; TcdB glycohydrolase enzymatic assay, plate reader; inhibition, % at 9.99 µM; 350,000 compounds, 0.24% hits; AID 652162; in the data active means inhibition above about 10%
Anthrax LF inh2: anthrax lethal factor protease inhibition; P15917; multiplex microsphere protease cleavage assay, LF; inhibition, % at 10 µM; 360,000 compounds, 0.12% hits
Bead autofluor: counter-screen for toxin protease inhibitors: compound fluorescence; compound autofluorescence counterscreen, microsphere flow cytometry; hits give high values; fluorescence intensity (no concentration beside the values); 360,000 compounds, 3.1% hits; AID 624483; in the data active means fluorescence intensity above about 16000; inconclusive means no clear call, values can overlap the other calls
A number is an active result; i = inactive; ? = inconclusive; nt = no result shown; ! = a repeat was not active. This excerpt belongs to a sample that is enriched for hits. Unless noted, no stated cut-off is given here; in the data, active means inhibition above about 30%; inconclusive means no clear call, values can overlap the other calls; inactive means below that.

SMILES | BoNT-A LC inh2 | BoNT F protease | TcdB GH inh | Anthrax LF inh2 | Bead autofluor
CCOC(=O)N1CCN(C(=O)CN(c2ccc(OCC)cc2)S(C)(=O)=O)CC1 | i | i | nt | i | 22023
COc1ccc(-c2cc(C(F)(F)F)c(C#N)c(SCC(=O)Nc3nc(C)co3)n2)cc1 | i | i | i | i | i
CC(NC(=O)NC12CC3CC(CC(C3)C1)C2)C1CCCO1 (stereo unspecified) | ? | i | nt | i | 21432
Cc1cccc(CN(CC(=O)N/N=C/c2ccco2)S(=O)(=O)c2ccc(Cl)cc2)c1 | i | i | nt | i | i
COc1cccc(/C=N/NC(=O)c2csc(-n3nc(C)cc3C(F)(F)F)n2)c1 | i | i | nt | i | i
FC(F)(F)c1ccc(Sc2nnc(-c3cccs3)n2CC2CCCO2)nc1 (stereo unspecified) | i | i | nt | i | i
CCNc1ccc(Br)cc(C(=O)/C=C/c2ccc(Cl)cc2Cl)c1=O | ? | i | nt | 43 | 17500
CN(C)C(=S)Nn1c(-c2ccccc2)nc2ccccc2c1=O | i | i | i | i | i
CCC(=O)N1C[C@H](C)[C@@H](OC)CN(C)C(=O)c2cc(NC(=O)NC(C)C)ccc2OC[C@H]1C | nt | nt | i | nt | nt
N#C[C@@H]1[C@H](c2ccc(C#CC3CCCCC3)cc2)[C@H](CO)N1C(=O)c1cccc(F)c1 | nt | nt | i | nt | nt
COCCCn1c(SCc2nnc(-c3ccc(OC)c(OC)c3)o2)nnc1-c1ccncc1 | i | i | nt | i | i
C/C(=N\Nc1ccc([N+](=O)[O-])cc1)c1ccc(O)cc1 | i | i | i | i | i
NC(=Nc1ccc(Cl)cc1)c1ccccc1 | i | i | i | i | i
COCCNC(=O)CSc1nc2cc(OC)c(OC)cc2c(=O)n1Cc1ccco1 | ? | i | nt | i | 16515
COC(=O)C(C)N(C(=O)c1ccc(Cl)cc1)c1c(C)cccc1C (stereo unspecified) | i | i | i | i | 21162
CCOC(=O)/C(=C/c1c[nH]c2ccccc12)NC(C)=O | i | i | nt | i | 19612
C=CCN1C(=O)CS/C1=N/c1nccs1 | i | i | i | i | 21993
Cn1c(NCc2cccs2)nc2ccccc21 | i | i | nt | i | i
COc1ccc(NC(=O)Nc2ccc3c(c2)CC(=O)N([C@@H](C)CO)C[C@@H](C)[C@@H](CN(C)Cc2ccc(C(=O)O)cc2)O3)cc1 | nt | nt | i | nt | nt
CCn1c(CSCc2ccccc2)n[nH]c1=S | i | i | i | i | i
O=C(O)CCC(=O)Nc1cccc(C(=O)c2ccccc2)c1 | i | i | i | i | i
Cc1cc(C(=O)Nc2sc3c(c2C#N)CCC3)no1 | i | i | nt | i | 22362
COc1ccccc1NC(=O)N[C@H]1CC[C@H](CCNC(=O)c2ccc3c(c2)OCO3)O[C@@H]1CO | nt | nt | i | nt | nt
Cn1nnnc1SCc1cccc(CSc2nnnn2C)n1 | i | i | i | i | i
C[C@@H]1CN([C@@H](C)CO)C(=O)c2cc(NC(=O)c3ccccc3)ccc2O[C@@H](C)CCCCO[C@@H]1CN(C)C(=O)CCC(F)(F)F | nt | nt | i | nt | nt
SMILES | BoNT-A LC inh2 | BoNT F protease | TcdB GH inh | Anthrax LF inh2 | Bead autofluor
CCCC#Cc1cnc2c(c1)C(=O)N([C@H](C)CO)C[C@H](C)[C@H](CN(C)Cc1ccc(C(=O)O)cc1)O2 | nt | nt | i | nt | nt
CCC(=O)Nc1ccc2c(c1)OC[C@H](C)N(C(=O)C1CCC1)C[C@H](C)[C@@H](OC)CN(C)C2=O | nt | nt | i | nt | nt
Cc1ccccc1Cn1ccc(-c2ccc(Cl)cc2)c(C#N)c1=O | i | i | nt | i | 23457
CO[C@H]1CN(C)C(=O)c2ccc(NC(C)=O)cc2OC[C@H](C)N(CCC(F)(F)F)C[C@@H]1C | nt | nt | i | nt | nt
C[C@@H]1CN([C@@H](C)CO)C(=O)c2cc(NS(=O)(=O)c3ccccc3)ccc2O[C@@H](C)CCCCO[C@H]1CN(C)C | nt | nt | i | nt | nt
CCC(=O)N1C[C@H](C)[C@H](OC)CN(C)C(=O)c2cc(NC(=O)c3ccccc3)ccc2OC[C@@H]1C | nt | nt | i | nt | nt
CCN(CCCNC(=O)c1c(C)cc(=O)oc1C)c1cccc(C)c1 | i | i | nt | i | 22991
Cc1ccc(NC(=S)NNC(=O)c2ccco2)cc1 | i | i | nt | i | 21506
CC1=CC(=C2C(=O)NC(=O)NC2=O)C=C(C(F)(F)F)N1C(C)C | i | i | nt | i | 21183
C[C@H](CO)N1C[C@H](C)[C@@H](CN(C)C(=O)Nc2ccc(C(F)(F)F)cc2)Oc2c(NS(=O)(=O)c3cn(C)cn3)cccc2C1=O | i | i | 13! | i | i
CCCOc1ccc(-c2nn(-c3ccccc3)cc2/C=C2\SC(=S)N(C3CCS(=O)(=O)C3)C2=O)cc1 (stereo unspecified) | 49 | 40 | nt | 47 | i
Cc1ccnc(SCC(=O)Nc2sc3c(c2C#N)CCCC3)n1 | i | i | nt | i | i
O=C(CCN1CCN(CCO)CC1)Nc1ccc(OCc2ccccc2)cc1 | i | i | nt | i | 19226
COC(=O)c1nc(NC(=O)c2ccccc2Cl)n[nH]1 | i | i | nt | i | 22352
CCCN(C)C[C@H]1Oc2ncc(-c3ccccc3)cc2C(=O)N([C@@H](C)CO)C[C@H]1C | nt | nt | i | nt | nt
CCCC(=O)Nc1nn(CCC)c2nc3ccccc3cc12 | i | i | nt | i | 21458
CCn1c(C)c(C(C)=O)c(N2CCN(C(c3ccccc3)c3ccccc3)CC2)nc1=S | i | i | i | i | i
Cc1ccc(OC(F)F)c(NC(=O)Nc2cccc(C(F)(F)F)c2)c1 | i | i | i | i | 19099
COc1ccc(C2N(S(=O)(=O)c3ccccc3)CCN2S(=O)(=O)c2ccc(C)cc2)cc1 (stereo unspecified) | i | i | nt | i | 17266
Cc1cc(=O)oc2cc(OCC3CC(c4ccc(Cl)cc4)=NO3)ccc12 (stereo unspecified) | i | i | nt | i | 22029
Cn1c(=O)c(Oc2cc(Cl)cc(Cl)c2)nc2ccccc21 | i | i | nt | i | i
O=C1CCCC(O)=C1C(C#Cc1ccccc1)C1=C(O)CCCC1=O | i | i | nt | i | 17723
O=C(N/N=C/c1cccc(O)c1)c1ccc(NC(=O)C2CCCCC2)cc1 | i | i | i | i | i
COc1ccc(-n2c(SCC(=O)Nc3ccc4c(c3)OCO4)nc3ccccc3c2=O)cc1 | i | i | nt | i | 23540
Cc1cnc(C(=O)N2CCN(S(=O)(=O)c3ccc4ccccc4c3)CC2)cn1 | i | i | nt | i | 20208
SMILES | BoNT-A LC inh2 | BoNT F protease | TcdB GH inh | Anthrax LF inh2 | Bead autofluor
COc1ccc(Cl)cc1NC(=O)NCc1ccco1 | i | i | i | i | i
C[C@H](N)c1nnc(SCC(=O)N(C)C)o1 | i | i | nt | i | 20911
C[C@H](CO)N1C[C@H](C)[C@H](CN(C)S(=O)(=O)c2ccccc2)Oc2ccc(NC(=O)Nc3ccc(C(F)(F)F)cc3)cc2C1=O | nt | nt | i | nt | nt
COC(=O)c1ccc(Oc2nc(Nc3ccccc3)nc(N(C)C)n2)cc1 | i | i | nt | i | 20995
COc1ccc(S(=O)(=O)Nc2cccc3c2O[C@H](CN(C)C(=O)Nc2ccc(C(F)(F)F)cc2)[C@H](C)CN([C@@H](C)CO)C3=O)cc1 | nt | nt | i | nt | nt
Cc1nc2scc(-c3cccs3)c2c(=O)[nH]1 | i | i | nt | i | 25937
Cc1ccsc1C1Nc2ccc3ncccc3c2C2=C1C(=O)CC(C)(C)C2 (stereo unspecified) | ? | i | nt | i | 16347
C=CCN1CC(c2nc3ccccc3n2Cc2cccc3ccccc23)CC1=O (stereo unspecified) | i | i | nt | i | 19853

Assay outcomes: PubChem BioAssay, several laboratories
